Data on 66 compounds can be found in PubChem BioAssay AID588742 (Southern Research Specialized Biocontainment Screening …, 2011).

In all, about 1,800 compounds went through this assay and about 410 (23%) were called active. The rule behind the calls is not given here. The list is a sample of the results. Measured potencies and affinities stand elsewhere.

The nature of this assay: viability of Vero cells under compound – cytotoxicity control for flavivirus capping enzyme inhibitors (AID 588742). As to conditions: cytotoxicity counter-screen; series mostly up to 40 µM. A general note: A counterscreen serves to expose hits that act by an unwanted route or on another target.
Take `CCC(C(=O)O)N1C(=O)/C(=C/C(C)=C/c2ccccc2)SC1=S` (stereo unspecified): the compound was classed as inactive.

`CC(=O)Nc1ccc2nc(N)sc2c1`: the compound was classed as inactive.

On to `COc1ccc(NCC(=O)N/N=C2\CCc3ccccc32)cc1`, for which the result was inactive.

On to `CCOC(=O)c1c(N)sc2c1CCS(=O)(=O)C2`, for which the result was inactive.

As for `CCOC(=O)c1c(N)sc(=S)c2c1CCC2`, the compound was called inactive.

Regarding `CCCCC1=CC2=C(c3ccco3)C(=O)C(C)(OC(=O)c3ccc(OC)cc3)C(=O)C2=CN1C1CC1` (stereo unspecified), the call was inactive.

Turning to `CC1=NOC(=O)/C1=C/c1ccc2c(c1)OCO2`, the compound was called inactive.

With `CC(=O)c1ccc(NC(=O)CSc2nnc(-c3ccco3)c(-c3ccco3)n2)cc1`, the result was inactive.

`Nc1c(C(=O)O)sc2nc(-c3ccccc3)cc(-c3ccc(Cl)cc3)c12`: the call was inactive.

Turning to `CCOC(=O)C1=C(O)/C(=C\c2ccc(CNC(=O)C(=O)Nc3ccccc3)o2)N=C1C`, the result was inactive.

Take `COc1c(OC(C)=O)ccc(/C=N\NC(=O)c2ccc(Br)cc2)c1[N+](=O)[O-]`: the call was inactive.

Take `O=C(O/N=C1\CCCCC1c1ccc([N+](=O)[O-])cc1[N+](=O)[O-])c1c(F)cccc1F` (stereo unspecified): the outcome was inactive.

Turning to `O=C(O)c1cc(/C=C/C(=O)c2cc(F)ccc2O)c2c(c1)COCO2`, the call was inactive.

`Cc1cc(S(=O)(=O)ON2C(=O)c3ccccc3C2=O)ccc1F`: the call was inactive.

With `Cc1cc(N2C(=O)C(O)=C(C(=O)c3ccco3)C2c2cccc(Oc3ccccc3)c2)no1` (stereo unspecified), the result was inactive.

`CCCCC1=CC2=CC(=O)C(C)(OC(=O)CC)C(=O)C2=CN1Cc1ccc(OC)cc1` (stereo unspecified): the compound was classed as inactive.

With `O=C1C=CC2=C3c4cc(O)c(O)cc4CC3(O)COC2=C1O` (stereo unspecified), the compound was called inactive.

Regarding `CCOC(=O)C1(C)/C(=N/Nc2cccc(Cl)c2)C(=O)C(=O)N1c1ccccc1` (stereo unspecified), the compound was classed as inactive.

As for `N=C1/C(=C\c2ccc(OC(=O)c3ccc(F)cc3)cc2)C(=O)N=C2SC(N3CCOCC3)=NN12`, the compound was classed as inactive.

As to `O=C(N/N=C/C(Cl)=C/c1ccc([N+](=O)[O-])cc1)C(=O)Nc1ccccc1C(=O)O`, the result was inactive.

As for `O=C(O)CCCCCN1C(=O)C(O)=C(C(=O)/C=C/c2ccccc2)C1c1ccccc1[N+](=O)[O-]` (stereo unspecified), the compound was called inactive.

Take `O=C(CCN1C(=O)/C(=C/c2ccccc2Cl)SC1=S)Nc1ccccc1C(=O)O`: the call was inactive.

As to `Oc1cc(-n2cccn2)c(O)cc1-n1cccn1`, the compound was classed as inactive.

On to `CC(=O)Nc1ccc(NC(=O)CC2Nc3cccc4cccc(c34)NC2=O)cc1` (stereo unspecified), for which the compound was called inactive.

As to `COc1ccc(C2C=C(c3ccc(F)cc3)NC(=S)N2)cc1OC` (stereo unspecified), the compound was called inactive.

As to `COC(=O)CCC(=O)OC1(C)C(=O)C2=CN(c3ccccc3)C(c3ccc(OC)cc3)=CC2=C(Br)C1=O` (stereo unspecified), the result was inactive.

As to `O=c1[nH]c(/C=C/c2ccc(Cl)cc2Cl)c([N+](=O)[O-])c(=O)[nH]1`, the call was inactive.

With `CC1CCc2c(sc(N)c2C(N)=O)C1` (stereo unspecified), the outcome was inactive.

For the compound `O=c1cccccc1NCc1ccccc1`, the compound was called inactive.

Regarding `CN(C(=S)Nc1cccnc1)c1ccc(O)cc1`, the call was inactive.

`CCOc1ccc(Nc2ccc(N)c(S(=O)(=O)O)c2)cc1`: the call was inactive.

As to `Oc1ccc(NCc2ccc(OCc3ccccc3)cc2)cc1`, the result was inactive.

As for `NC(=S)NNc1cccc2cccnc12`, the compound was classed as inactive.

Consider `O=C1C=C(Nc2ccccc2C(=O)O)c2ccccc2C1=O`, for which the call was inactive.

For `CCC(C)c1ccc(NC(=O)Nc2cccnc2)cc1` (stereo unspecified), the compound was called inactive.

On to `C#CCOc1c(/C=C\c2nc(O)c([N+](=O)[O-])c(=O)[nH]2)cc(Br)cc1OC`, for which the outcome was inactive.

On to `COC(=O)c1ccc(NC(=O)CCc2nnc3ccc(NCc4ccco4)nn23)cc1`, for which the compound was classed as inactive.

In the case of `COc1ccc(OC)c(/C=C/c2c([N+](=O)[O-])c(=O)n(C)c(=O)n2C)c1`, the compound was called inactive.

Consider `CC1(OC(=O)CCc2ccccc2)C(=O)C=C2C=C(c3ccc(C#N)cc3)N(C3CCCC3)C=C2C1=O` (stereo unspecified), for which the outcome was inactive.

As to `O=C1/C(=C\c2ccc(-c3ccccc3[N+](=O)[O-])o2)C(c2ccccc2)=NN1c1ccccc1`, the call was inactive.

`CCn1c(CSc2nnc3ccccn23)nc2cc(C(=O)O)ccc21`: the result was inactive.

Take `O=C(O)C1=CC[C@@H](c2ccc(Cl)cc2)N(S(=O)(=O)c2ccc(Cl)cc2)[C@H]1c1cccc(Cl)c1`: the call was inactive.

With `Cc1ccc(Nc2ccc(N)cc2S(=O)(=O)O)cc1`, the call was inactive.

Turning to `COc1ccccc1CNC(=S)Nc1ccc(S(N)(=O)=O)cc1`, the result was inactive.

Take `Cc1ccc(C)c(S(=O)(=O)ON2C(=O)c3ccccc3C2=O)c1`: the call was inactive.

On to `CCOC(=O)c1c(-c2cccc(C)c2)csc1NC(=O)C1CC=CCC1C(=O)O` (stereo unspecified), for which the outcome was inactive.

With `Cc1ccc(C(=O)Nc2ccccc2C(=O)O)cc1S(=O)(=O)Nc1ccc(Br)cc1`, the call was inactive.

In the case of `COC(=O)c1ccc(N2NC(=O)/C(=C/c3ccc(-c4ccc(Cl)c(C(=O)O)c4)o3)C2=O)cc1`, the compound was called inactive.

As for `CC1(OC(=O)C2CCCC2)C(=O)C=C2C=C(c3ccsc3)N(CCc3ccccn3)C=C2C1=O` (stereo unspecified), the call was inactive.

For the compound `CSc1nsc2nc(=O)c(/C=C3\C=Nc4ccccc43)c(N)n12`, the result was inactive.

Turning to `CC1=NN(Cc2ccccc2)C(=O)C1C(c1ccc(Cl)cc1)C(C#N)C#N` (stereo unspecified), the call was inactive.

Take `Cc1ccc(NC(=O)c2cccc(C(=O)Nc3ccc(C)cc3C(=O)O)c2)c(C(=O)O)c1`: the result was inactive.

On to `Cc1ccc(F)c(NC(=O)/C(C#N)=C(\O)c2ccc(C(C)(C)C)cc2)c1`, for which the compound was called inactive.

As to `Cn1c(=O)c2[nH]c(-c3ccccc3)c(O)c2n(C)c1=O`, the outcome was inactive.

As to `O=C(O)c1ccc2c(c1)C(=O)N(c1ccc(/C=C/C(=O)c3ccccc3)cc1)C2=O`, the result was inactive.

On to `O=C(O)COc1ccc(/C=C/C(=O)c2ccc(C3CCCCC3)cc2)cc1`, for which the outcome was inactive.

As to `C#CCOc1c(Br)cc(/C=C2/C(=O)ON=C2C)cc1OC`, the result was inactive.

As to `CC(C(=O)Nc1ccc(O)cc1C(=O)O)N1C(=O)/C(=C\c2cccs2)SC1=S` (stereo unspecified), the call was inactive.

Take `O=C1CC2CCCN2C=C1I` (stereo unspecified): the compound was classed as inactive.

`c1cc2c(cc1CNc1ccc(N3CCOCC3)cc1)OCO2`: the compound was called inactive.

With `Cc1ccc(-c2cc(C(=O)O)c3cc(Br)ccc3n2)o1`, the compound was classed as inactive.

For `Cc1ccnc(NCc2ccccc2O)c1`, the compound was classed as inactive.

Take `O=C1C(Cl)=C(N2CCCCC2)C(=O)N1c1ccccc1`: the compound was called inactive.

`CN1CCN(C2=C(Cl)C(=O)N(c3ccc(Cl)c(Cl)c3)C2=O)CC1`: the compound was classed as inactive.

Consider `Cc1ccc(N2C(=O)C(Cl)=C(N3CCN(C)CC3)C2=O)c(C)c1`, for which the compound was called inactive.

Regarding `O=C1C(Cl)=C(N2CCCC2)C(=O)N1c1ccccc1F`, the compound was called inactive.
